Experimental data reported in PubChem BioAssay (NCATS).
Inconclusive results are not listed. Activity calls are given as the source filed them. The call rests on the fitted dose curve; in most records, active means well fitted curve in the direction sought with a large enough effect; inconclusive means small, poorly fitted or top-dose-only effect, or another doubt; inactive means no such curve, though single readings can be large; an effect the other way counts as inactive or inconclusive.

Experiments:
[1] = biological target: Rap guanine nucleotide exchange factor 3 (Homo sapiens) (UniProt O95398); experiment: Confirmatory qHTS for antagonist of cAMP-regulated guanine nucleotide exchange factor 3 (EPAC1) (AID 1645880); further: nearly all actives have a fitted effect of over 55% in size; further: potency means the concentration at half of the fitted maximal effect
Chain of Rap guanine nucleotide exchange factor 3 (Homo sapiens) (O95398 whole entry, looked up): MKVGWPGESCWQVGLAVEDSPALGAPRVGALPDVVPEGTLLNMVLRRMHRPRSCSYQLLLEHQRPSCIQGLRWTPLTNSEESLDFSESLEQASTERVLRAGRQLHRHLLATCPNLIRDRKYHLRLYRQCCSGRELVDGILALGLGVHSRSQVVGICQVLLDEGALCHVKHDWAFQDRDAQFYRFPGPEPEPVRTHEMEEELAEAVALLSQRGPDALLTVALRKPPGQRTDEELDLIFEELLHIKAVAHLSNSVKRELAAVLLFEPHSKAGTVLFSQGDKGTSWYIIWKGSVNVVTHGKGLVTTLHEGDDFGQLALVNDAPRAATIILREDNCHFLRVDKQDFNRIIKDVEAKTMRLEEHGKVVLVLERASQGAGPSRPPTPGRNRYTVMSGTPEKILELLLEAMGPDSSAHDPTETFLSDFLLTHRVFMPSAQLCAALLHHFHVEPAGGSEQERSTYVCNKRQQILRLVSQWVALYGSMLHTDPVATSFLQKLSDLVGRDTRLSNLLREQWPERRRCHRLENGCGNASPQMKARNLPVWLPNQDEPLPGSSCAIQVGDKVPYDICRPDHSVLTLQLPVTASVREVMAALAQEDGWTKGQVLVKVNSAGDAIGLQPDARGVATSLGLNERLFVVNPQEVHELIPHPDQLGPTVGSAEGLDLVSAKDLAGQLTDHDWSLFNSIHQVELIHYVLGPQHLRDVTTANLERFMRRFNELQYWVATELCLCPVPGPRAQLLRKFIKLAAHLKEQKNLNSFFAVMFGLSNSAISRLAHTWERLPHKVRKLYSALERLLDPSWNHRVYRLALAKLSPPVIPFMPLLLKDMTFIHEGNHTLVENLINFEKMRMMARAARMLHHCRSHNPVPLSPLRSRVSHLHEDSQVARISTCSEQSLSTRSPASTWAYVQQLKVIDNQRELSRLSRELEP
How it was run: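 Nucleotide exchange uses 100 nM EPAC1, 250 nM RAP1B-BODIPY-GDP and 50 uM GDP, with compounds in a concentration-titration series. After 5 min at room temperature, fluorescence (480 nm ex/540 nm em) is read every 5 min for 30 min. Data are normalized to control ATA and DMSO.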

[2] = biological target: Rap guanine nucleotide exchange factor 3 (Homo sapiens) (UniProt O95398); experiment: Confirmatory qHTS for agonist of cAMP-regulated guanine nucleotide exchange factor 3 (EPAC1) (AID 1645881); further: nearly all actives have a fitted effect of over 75% in size; further: potency means the concentration at half of the fitted maximal effect;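 on activation: EPAC1 catalysed release of BODIPY-GDP from Rap1B seen as fluorescence loss; 100% = effect of cAMP agonist control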
[3] = biological target: Rap guanine nucleotide exchange factor 4 (Homo sapiens) (UniProt Q8WZA2); experiment: Confirmatory qHTS for agonist of cAMP-regulated guanine nucleotide exchange factor 4 (EPAC2) (AID 1645884);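 further: nucleotide exchange releases bodipy-GDP from Rap1 and this lowers its fluorescence; nearly all actives have a fitted effect of over 65% in size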; further: potency means the concentration at half of the fitted maximal effect; on activation: on the % scale 0 is the no-effect control and ±100 the full control effect
Chain of Rap guanine nucleotide exchange factor 4 (Homo sapiens) (Q8WZA2 whole entry, looked up): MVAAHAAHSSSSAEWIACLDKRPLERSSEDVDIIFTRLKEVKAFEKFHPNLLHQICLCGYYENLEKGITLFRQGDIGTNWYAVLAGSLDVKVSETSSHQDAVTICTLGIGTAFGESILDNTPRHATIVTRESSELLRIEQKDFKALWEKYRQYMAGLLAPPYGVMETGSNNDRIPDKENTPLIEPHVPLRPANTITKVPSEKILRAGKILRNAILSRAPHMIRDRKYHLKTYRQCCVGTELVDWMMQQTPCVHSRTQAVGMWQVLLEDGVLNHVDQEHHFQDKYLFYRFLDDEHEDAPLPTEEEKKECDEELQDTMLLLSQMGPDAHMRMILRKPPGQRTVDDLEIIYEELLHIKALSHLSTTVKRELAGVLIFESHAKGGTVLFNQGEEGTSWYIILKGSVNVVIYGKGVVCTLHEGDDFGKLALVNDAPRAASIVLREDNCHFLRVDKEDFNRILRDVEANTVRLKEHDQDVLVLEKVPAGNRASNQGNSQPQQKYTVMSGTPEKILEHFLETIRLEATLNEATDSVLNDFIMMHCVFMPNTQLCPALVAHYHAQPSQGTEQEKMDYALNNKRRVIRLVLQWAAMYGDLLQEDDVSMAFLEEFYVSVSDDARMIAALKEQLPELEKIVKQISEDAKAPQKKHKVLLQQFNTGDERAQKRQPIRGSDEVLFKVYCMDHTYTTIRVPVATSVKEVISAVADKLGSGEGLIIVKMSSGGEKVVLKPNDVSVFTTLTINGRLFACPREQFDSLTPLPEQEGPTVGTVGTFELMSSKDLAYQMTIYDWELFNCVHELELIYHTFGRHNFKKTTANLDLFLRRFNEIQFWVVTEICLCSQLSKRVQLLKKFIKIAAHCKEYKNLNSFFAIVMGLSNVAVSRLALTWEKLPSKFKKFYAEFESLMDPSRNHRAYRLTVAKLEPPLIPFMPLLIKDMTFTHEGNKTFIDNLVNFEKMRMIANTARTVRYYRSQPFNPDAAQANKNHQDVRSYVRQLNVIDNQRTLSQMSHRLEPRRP

[4] = biological target: Rap guanine nucleotide exchange factor 4 (Homo sapiens) (UniProt Q8WZA2); experiment: Confirmatory qHTS for antagonist of cAMP-regulated guanine nucleotide exchange factor 4 (EPAC2) (AID 1645885); further: nearly all actives have a fitted effect of over 25% in size; further: potency means the concentration at half of the fitted maximal effect; on activity change, negative = inhibition: on the % scale 0 is the no-effect control and ±100 the full control effect
[5] = biological target: Rap guanine nucleotide exchange factor 3 (Homo sapiens) (UniProt O95398); experiment: Counterscreen qHTS for antagonist of cAMP-regulated guanine nucleotide exchange factor 3 (EPAC1) (AID 1645888);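 further: fluorescence loss as bound BODIPY-GDP is released from Rap1B; % of control where 0% means no effect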
How it was run: (§1)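 Measured: fluorescence of BODIPY-GDP bound to Rap1B, which falls as exchange proceeds. Conditions include 50 uM competing GDP, 5 and 30 min reads, and a later cAMP challenge for antagonist detection.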

[6] = biological target: Rap guanine nucleotide exchange factor 3 (Homo sapiens) (UniProt O95398); experiment: Counterscreen qHTS for agonist of cAMP-regulated guanine nucleotide exchange factor 3 (EPAC1) (AID 1645889); further: nearly all actives have a fitted effect of over 40% in size; further: potency means the concentration at half of the fitted maximal effect; on activation: % of control where 0% means no effect
How it was run: as §1

CC1CC(C)CN(C(=O)c2cccc(S(=O)(=O)Nc3cc(C(F)(F)F)ccc3Cl)c2)C1 (stereo unspecified)
inactive: Potency [2] | Potency [3] | Potency [4] | Potency [5] | Potency [6]
active: Potency [1] 13.5 µM

Cc1onc(-c2c(F)cccc2Cl)c1C(=O)Oc1ccccc1
inactive: Potency [1] | Potency [2] | activation [3] 1.99% [at 17.1 µM, percent relative to cAMP agonist control] | Potency [4] | activity change, negative = inhibition [5] -3.3% [at 30.8 µM] | activation [6] 7.91% [at 30.8 µM]

CCc1nc2c(OCCOc3ccc(F)cc3)cccn2c1N(C)C(=O)c1ccc(OC)cc1
inactive: Potency [1] | Potency [2] | activation [3] 3.55% [at 17.1 µM, percent relative to cAMP agonist control] | Potency [4] | activity change, negative = inhibition [5] -15.6% [at 30.8 µM] | activation [6] 11.5% [at 30.8 µM]

O=c1cc(-c2ccccc2)nc2c(-c3ccccc3)c(C(F)(F)F)[nH]n12
inactive: Potency [2] | Potency [3] | Potency [5] | Potency [6]
active: Potency [1] 42.6 µM | Potency [4] 16.9 µM

CCOCCCn1c(SCC(=O)Nc2ccc(OC)cc2OC)nc2ccccc2c1=O
inactive: Potency [1] | Potency [2] | Potency [3] | outcome [4] inactive [at 12.7 µM] | Potency [5] | Potency [6]

COc1ccc(OCC(=O)Nc2ccccc2N2CCCCC2)cc1
inactive: Potency [1] | Potency [2] | activation [3] -5.15% [at 17.1 µM, percent relative to cAMP agonist control] | Potency [4] | activity change, negative = inhibition [5] -4.31% [at 30.8 µM] | activation [6] 2.16% [at 30.8 µM]

CN(Cc1ccccc1N1CCCC1)C(=O)c1cc2cc(Cl)ccc2o1
inactive: Potency [1] | Potency [2] | Potency [3] | Potency [4] | Potency [5] | Potency [6]

CCOc1ccc(CCNC(=O)c2cccc(S(=O)(=O)N3CCCCC3)c2)cc1OCC
inactive: Potency [1] | Potency [2] | Potency [3] | Potency [4] | Potency [5] | Potency [6]

COc1cccc(NC(=O)CN(C)C(=O)CNC(=O)c2ccc(Oc3ccccc3)cc2)c1
inactive: Potency [1] | Potency [2] | activation [3] 6.73% [at 17.1 µM, percent relative to cAMP agonist control] | Potency [4] | activity change, negative = inhibition [5] -3.89% [at 30.8 µM] | activation [6] 29.7% [at 30.8 µM]

C=CC[C@@H](CC(=O)NCCO)C(=O)N[C@@H](C)COC(=O)[C@H](CC=C)CC(=O)OC(C)(C)C
inactive: Potency [1] | Potency [2] | activation [3] -2.5% [at 17.1 µM, percent relative to cAMP agonist control] | Potency [4] | activity change, negative = inhibition [5] 2.15% [at 30.8 µM] | activation [6] -7.04% [at 30.8 µM]

CC(C)(C)c1ccc(CC(=O)N2CCC2(C)C(=O)NS(=O)(=O)c2ccccc2)cc1 (stereo unspecified)
inactive: Potency [1] | Potency [2] | activation [3] 0.17% [at 17.1 µM, percent relative to cAMP agonist control] | Potency [4] | activity change, negative = inhibition [5] -2% [at 30.8 µM] | activation [6] 19.6% [at 30.8 µM]

COC(=O)c1ccc(OC(=O)c2ccc(OC)cc2)c(OC)c1
inactive: Potency [1] | Potency [2] | activation [3] 7.15% [at 17.1 µM, percent relative to cAMP agonist control] | Potency [4] | activity change, negative = inhibition [5] -8.27% [at 30.8 µM] | activation [6] 6.57% [at 30.8 µM]

Cc1ccc(CNC(=O)c2ccc3c(=O)[nH]c4c(C(=O)NCC5CCCO5)sc(=S)n4c3c2)cc1 (stereo unspecified)
active: Potency [1] 84.9 µM
inactive: Potency [2] | Potency [3] | Potency [4] | Potency [5] | Potency [6]

CC(C)OC(=O)c1c(-c2ccccc2)c(-c2ccccc2)nn(C)c1=O
inactive: Potency [1] | Potency [2] | Potency [3] | Potency [4] | Potency [5] | Potency [6]

CCC(=O)OCCCNc1nc(-c2ccc(Cl)cc2)nc2ccccc12
inactive: Potency [1] | Potency [2] | Potency [3] | Potency [4] | Potency [5] | Potency [6]

O=C(CN1C(=O)N/C(=C\c2ccccc2OCc2ccc(C(=O)O)cc2)C1=O)Nc1ccccc1F
inactive: Potency [2] | activation [3] 5.81% [at 17.1 µM, percent relative to cAMP agonist control] | Potency [4] | activity change, negative = inhibition [5] -13.4% [at 30.8 µM] | activation [6] 19.6% [at 30.8 µM]
active: Potency [1] 28.2 µM

CC(C)c1ccc(N(C(=O)c2csnn2)C(C(=O)NC(C)(C)C)c2cccnc2)cc1 (stereo unspecified)
inactive: Potency [1] | Potency [2] | Potency [3] | Potency [4] | Potency [5] | Potency [6]

COc1ccccc1/C=C1\SC(=S)N(NS(=O)(=O)c2ccc(C)cc2)C1=O
inactive: Potency [2] | activation [3] 1.14% [at 17.1 µM, percent relative to cAMP agonist control] | Potency [4] | activity change, negative = inhibition [5] 2.6% [at 30.8 µM] | activation [6] -16.6% [at 30.8 µM]
active: Potency [1] 12.6 µM

Cc1sc2ncnc(N3CCCC(C)C3)c2c1C (stereo unspecified)
inactive: Potency [1] | Potency [2] | Potency [3] | Potency [4] | Potency [5] | Potency [6]

CCOc1ccccc1C(=O)N(Cc1cccs1)c1ccc(Cl)cc1
inactive: Potency [1] | Potency [2] | Potency [3] | Potency [4] | Potency [5] | Potency [6]

CCO/C(C)=N/Oc1cc(OC)cc(OC)c1
active: Potency [4] 23.9 µM
inactive: Potency [1] | Potency [2] | Potency [3] | Potency [5] | Potency [6]

CCOC(=O)C1=C(C)N=C2SC=C(C)N2C1c1ccc(OC)cc1 (stereo unspecified)
inactive: Potency [1] | Potency [2] | Potency [3] | Potency [4] | Potency [5] | Potency [6]

C=CCSc1nc(-c2ccc(OC)cc2)c(C#N)c(=O)n1CC=C
inactive: Potency [1] | Potency [2] | activation [3] 1.63% [at 17.1 µM, percent relative to cAMP agonist control] | Potency [4] | activity change, negative = inhibition [5] -30% [at 30.8 µM] | activation [6] -17.1% [at 30.8 µM]

CCC(NS(=O)(=O)c1ccc2c(c1)NC(=O)C(C)C(=O)N2)c1cccs1 (stereo unspecified)
inactive: Potency [1] | Potency [2] | Potency [3] | Potency [4] | Potency [5] | Potency [6]

Cc1ccc(OCCC(=O)OCC(=O)NNC(=O)c2ccccc2)cc1
inactive: Potency [1] | Potency [2] | activation [3] 0.0575% [at 17.1 µM, percent relative to cAMP agonist control] | Potency [4] | activity change, negative = inhibition [5] -6.38% [at 30.8 µM] | activation [6] 0.419% [at 30.8 µM]

O=c1ccc(-c2ccccc2)nn1Cc1c(F)cccc1Cl
inactive: Potency [1] | Potency [2] | Potency [3] | Potency [4] | Potency [5] | Potency [6]

COCOCCn1cc(CN2CCS(=O)(=O)N(Cc3ccc(-c4ccc(Cl)cc4)cc3)C(CC(C)C)C2=O)nn1 (stereo unspecified)
inactive: Potency [1] | Potency [2] | Potency [3] | Potency [4] | Potency [5] | Potency [6]

O=C1c2cc(O)c(O)cc2OC(c2ccc(O)c(O)c2)C1O (stereo unspecified)
inactive: Potency [2] | Potency [3] | Potency [4] | Potency [5] | Potency [6]
active: Potency [1] 42.6 µM

CCCCN1C(=O)/C(=C/C=C2\Oc3ccccc3N2CC)SC1=S
active: Potency [2] 112 µM | Potency [3] 100 µM | Potency [6] 1.78 µM
inactive: Potency [1] | Potency [4] | Potency [5]

CCCN1C(=O)c2cc(C(=O)Nc3ccccc3CC)ccc2C1O (stereo unspecified)
inactive: Potency [1] | Potency [2] | Potency [3] | Potency [4] | Potency [5] | Potency [6]

COc1ccc(C(=O)NCCONC(=O)c2ccc(OC)cc2)cc1
inactive: Potency [1] | Potency [2] | Potency [3] | Potency [4] | Potency [5] | Potency [6]

CC(=N\NC(=O)c1ccccc1)/C(=N/O)C(=O)Nc1ccccc1
active: Potency [1] 3.16 µM
inactive: Potency [2] | activation [3] 7.97% [at 17.1 µM, percent relative to cAMP agonist control] | Potency [4] | activity change, negative = inhibition [5] 9.03% [at 30.8 µM] | activation [6] 27.9% [at 30.8 µM]

O=C(Cn1nnc2sc(-c3ccccc3)cc2c1=O)Nc1cccc(C(F)(F)F)c1
inactive: Potency [1] | Potency [2] | Potency [3] | Potency [4] | Potency [5] | Potency [6]

CCOC(=O)/C(=C\c1ccc(N2CCC(c3ccccc3)=N2)cc1)C(C)=O
inactive: Potency [1] | activation [3] 15.2% [at 17.1 µM, percent relative to cAMP agonist control] | Potency [4] | activity change, negative = inhibition [5] 28% [at 30.8 µM]
active: Potency [2] 79.4 µM | Potency [6] 12.6 µM

C=CCN(CC=C)Cc1cc(=O)oc2cc(OC)ccc12
inactive: Potency [1] | Potency [2] | activation [3] 5.94% [at 17.1 µM, percent relative to cAMP agonist control] | Potency [4] | activity change, negative = inhibition [5] -16% [at 30.8 µM] | activation [6] -2.24% [at 30.8 µM]

COC(=O)c1ccccc1NC(=O)CN1C(=O)COc2ccc(Cl)cc21
inactive: Potency [1] | Potency [2] | Potency [3] | Potency [4] | Potency [5] | Potency [6]

O=C(Nc1ccc2nc(-c3ccc4nc[nH]c4c3)[nH]c2c1)c1cccs1
inactive: Potency [1] | Potency [2] | activation [3] 3.61% [at 17.1 µM, percent relative to cAMP agonist control] | Potency [4] | activity change, negative = inhibition [5] 8.72% [at 30.8 µM] | activation [6] 15.6% [at 30.8 µM]

N#Cc1c(-c2ccccc2)nc(SCc2cccc(Cl)c2)[nH]c1=O
inactive: Potency [2] | Potency [3] | Potency [5] | Potency [6]
active: Potency [1] 67.5 µM | Potency [4] 37.9 µM

O=CN1N=C(c2ccccc2)CC1c1ccc(Cl)cc1 (stereo unspecified)
inactive: Potency [1] | Potency [2] | Potency [3] | Potency [4] | Potency [5] | Potency [6]

COc1ccc(C(=O)Nc2cccc(/C=C(\CCC(=O)O)c3nc4ccccc4s3)c2)cc1
inactive: Potency [2] | Potency [3] | Potency [4] | Potency [5] | Potency [6]
active: Potency [1] 21.3 µM

COc1ccc(C2=CC(=O)C[C@H](COCc3ccccc3)N(C(=O)OC(C)(C)C)O2)cc1
inactive: Potency [1] | Potency [2] | Potency [3] | Potency [4] | Potency [5] | Potency [6]
